About 83,000 compounds went through this panel and 20% of them were active in at least one assay; those are over-represented in the sample as a whole.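 Plates (96-well) were seeded with cells, treated with compound at one concentration, and incubated for 48 hours before percent growth was determined.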 Unmarked numbers belong to inactive results. Active and inactive are the calls of the source.
These compounds were tested on MOLT-4 leukemia (assay: NCI-60 one-dose screen, 48 h (100 = growth as untreated, 0 = no growth, -100 = all killed)). Details: 10 µM unless noted.
Procedure: Growth inhibition of the MOLT-4 human tumor cell line is measured as a screen for anti-cancer activity. Cells are grown in 96 well plates and exposed to the test compound for 48 hours. Compounds are tested at a single concentration, which is 10^-5 M for most compounds. The reported endpoint is percent growth (GI% or GIPRCNT), where numbers from 0 - 100% represent growth inhibition, and numbers from -100% - 0 represent cell death. For example, a value of 40 represents 60% growth inhibition. A value of 0 means no net growth occurred over the course of the experiment. A value of -40 indicates 40% of cells at the beginning of the experiment died by the end of the experiment. A value of -100 means all cells are dead at the end of the experiment.
NCI-60 Human Tumor Cell Lines Screen was performed using the standard one-dose NCI protocol, which is described in more detail at https://dtp.cancer.gov/discovery_development/nci-60/default.htm.
Compounds with GIPRCNT values below 10 were considered active. Activity score was based on GIPRCNT using the following formula: […]
Score is 0 for GIPRCNT values of 100 or above, 50 for GIPRCNT values of 0, and 100 for GIPRCNT values of -100.
With `Cc1ccsc1/C=C/C1=NCCCN1C` the growth was 95%.
`O=C(Nc1ccc(Cl)cc1)Nc1ccc(Oc2nncc3ccccc23)cc1` was tested, and the growth was 3.99% (active).
In the case of `S=c1[nH]nc2sc3ccccc3n12`, the growth was 92.7%.
In the case of `N#Cc1c2ccccc2c2n1-c1ccccc1OC(c1ccccc1)C2=O` (stereo not given), the growth was 56.4%.
For `O=C(CSc1nc2c(n1Nc1ccccc1)-c1ccccc1SC2)Nc1nc(-c2ccc(Cl)cc2)cs1`, the growth was 78.4%.
`COC(=O)CCC1=C(C)C(C)=N/C1=C\c1[nH]c(-c2ccc[nH]2)cc1OC` was tested, and the growth was -29.7% (active).
`Nc1ncc(-c2cnn(C3CCNCC3)c2)cc1-c1nc2cc(Cl)ccc2o1` was tested, and the growth was -91.8% (active).
In the case of `C[n+]1ccc(C#N)c2ccccc21`, the growth was 64.5%.
`CC(=O)c1nc2ccccc2n1CCn1cc(CC(N)C(=O)O)c2ccccc21` (stereo not given) was tested, and the growth was 83.9%.
Work on `CCC1=C(c2ccc(OC)cc2)C(C)(C)Oc2cc(O)c(CN3CCCC3)cc21` yielded a growth of 66.3%.
With `Cc1nc2cc(NC(=O)CN3CCN(CCN4C(=O)c5cccc6cccc(c56)C4=O)CC3)ccc2s1` the growth was 9.64% (active).
Compound `O=C1Nc2ccccc2C12Nc1cc(Cl)ccc1S2` (stereo not given) has a growth of 60.1%.
With `Oc1[nH]c2ccccc2c1/C=c1/ccc2c(c1)N=C(c1cc(F)cc(F)c1)N=2` the growth was 21%.
With `O=NC1CC=CCC1c1ccccc1` (stereo not given) the growth was 102%.
In the case of `O=C1/C(=C/c2ccc([N+](=O)[O-])o2)Oc2ccc(Br)cc21`, the growth was 1.28% (active).
`O=[N+]([O-])c1ccc2c(c1)S(=O)c1cc([N+](=O)[O-])ccc1N2` showed a growth of 93%.
`CCC1(c2ccccc2)Oc2ccccc2-n2c(C#N)c3ccccc3c2C1=O` (stereo not given) gave a growth of 91%.
For `CN(C)c1cccc2c(S(=O)(=O)N[C@H]3CC[C@H]4[C@@H]5CCc6cc(O)ccc6[C@H]5CC[C@]34C)cccc12`, the growth was 17.3%.
In the case of `O=C(Nc1ccccc1Cl)c1cnc2ccc(C3CCNCC3)cn12`, the growth was 62.5%.
`Cc1cc(NC(=O)c2ccc(N)cc2)ccc1N=Nc1ccc2c(O)c(N=Nc3ccc(Cl)c(S(=O)(=O)O)c3)c(S(=O)(=O)O)cc2c1` was tested, and the growth was 99.3%.
`Cc1cc2cn3c4cccnc4[nH]c(=O)c3c2cc1C` showed a growth of 18.4%.
`CCCCCCC/C(=N\N=C(N)N)c1ccc(O)cc1` showed a growth of 24.9%.
In the case of `c1ccc(N2CCN(c3nncc4ccccc34)CC2)nc1`, the growth was 106%.
In the case of `CCOc1nc(-c2ccccc2)cc2c(O)c(-c3nnco3)[nH]c(=O)c12`, the growth was 30%.
`COc1cccc(CCC2C(=O)CCCC2=O)c1` showed a growth of 92.1%.
Work on `COc1ccc(-c2cc(Cc3cccs3)c(=O)n(Cn3ccc4ccccc43)n2)cc1` yielded a growth of 97.5%.
`c1cnc2ccc3ncccc3c2c1` gave a growth of 106%.
Compound `NC(=O)c1ccccc1NC(=O)c1ccccc1Cl` has a growth of 63.7%.
Compound `CC1=C(C(=O)Nc2ccccc2)C(c2ccc3c(c2)OCCO3)NC(=O)N1` (stereo not given) has a growth of 101%.
`O=C1NCN(c2ccccc2)C12CCN(CCCC(c1ccc(F)cc1)c1ccc(F)cc1)CC2` gave a growth of 34.3%.
With `Cc1ccc2c(c1)O/C(=C\c1ccc([N+](=O)[O-])o1)C2=O` the growth was -1.6% (active).
In the case of `COc1ccc(-c2oc3cc(O)c(OC)c(O)c3c(=O)c2OC)cc1O`, the growth was 14.4%.
`O=C1/C(=C/c2ccc([N+](=O)[O-])s2)Oc2ccc(Br)cc21` was tested, and the growth was -16.8% (active).
In the case of `COc1ccc(OC)c2c1[nH]c(=O)c1c3ccccc3cn21`, the growth was -15.7% (active).
With `COc1cc2c(cc1OCCCCCn1c(-c3ccc(OCc4ccccc4)cc3)nc3cc(N4CCOCC4)ccc31)N=C[C@@H]1CCCN1C2=O` the growth was 23.7%.
Work on `Nc1ccc2c(c1)/C(=N/O)c1cc([N+](=O)[O-])ccc1-2` yielded a growth of 25.6%.
`C[C@]12C[C@H](O)[C@H]3[C@@H](CCC4=CC(=O)CC[C@@]43C)[C@@H]1CC[C@@H]2C(=O)CO` showed a growth of 116%.
For `C=CCCCCCCCCC(=O)[O][Sn]([CH2]CCC)([CH2]CCC)[CH2]CCC`, the growth was 4.17% (active).
`c1ccc(-n2nnnc2-c2cccc3ccccc23)cc1` was tested, and the growth was 29.8%.
With `C=C(C)[C@@H]1C[C@H](O)Cc2cc(Cl)cc(Cl)c2N1` the growth was 88.3%.

From PubChem BioAssay (NCI)
